Source: PubChem BioAssay AID602293 (National Center for Advancing Translational Sciences (NCATS), 2012)
Screen size: about 1,300 compounds; about 30 (2%) were called active. Inconclusive results (about 10%) are left out. Calls come from the whole dose curve; as a rule, active = well fitted inhibition curve with a large enough effect; inconclusive = small, poorly fitted or top-dose-only effect; inactive = flat fitted curve, though single readings scatter. Shown is part of a subset that was picked to be rich in actives.

Assay: qHTS for antagonists of the Thyroid Stimulation Hormone Receptor: Hit Validation in HTRF Activity in a Luteinizing Hormone Receptor Cell Line
Details: LHR-expressing cell line, cAMP HTRF, antagonist mode; series mostly up to 58 µM; activity change, negative = inhibition: at the top concentration
In short: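 HEK 293 cells stably expressing LH receptor, in DMEM with 10% FCS and 100 uM RO 20-1724, incubated with compound 30 min at room temperature. cAMP measured by competitive HTRF (anti-cAMP cryptate vs cAMP-d2), excitation 330 nm, emissions 615 and 660 nm.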
% is set by controls: 0 for no effect and ±100 for the full control effect; potency is the fitted concentration of half-maximal effect.

**Q.** For `CC1=NN(C(N)=S)C(=O)C1N=Nc1ccc(Cl)cc1Cl` (configuration not stated), which “activity change, negative = inhibition” value is on record?
**A.** -0.667% (inactive)

**Q.** For `O=C(Nc1ncc(S(=O)(=O)c2ccc([N+](=O)[O-])cc2)s1)c1cccc2ccccc12`, which “activity change, negative = inhibition” value is on record?
**A.** 0.232% (inactive)

**Q.** With `COC(=O)c1ccc(NC(=O)Nc2ccc(F)c(Cl)c2)cc1` as the molecule, how does the “activity change, negative = inhibition” value read?
**A.** -2.51% (inactive)

**Q.** For `Cc1cc(-n2c(C)cc(C(=O)CSc3[nH]c(=O)cc(C(F)(F)F)c3C#N)c2C)no1`, which “activity change, negative = inhibition” value is on record?
**A.** 2.79% (inactive)

**Q.** Which “activity change, negative = inhibition” value does the source give for `O=S(=O)(c1ccc(SCc2ccc(Cl)cc2)nc1)N1CCCC1` here?
**A.** -7.02% (inactive)

**Q.** For `CCCCCCOc1ccc(NC(=O)CC2C(=O)N(CC)C(=S)N2Cc2ccco2)cc1` (configuration not stated), which “activity change, negative = inhibition” value is on record?
**A.** 0.236% (inactive)

**Q.** For `CCCCCCSc1nsc(NC(C)=O)n1`, which “activity change, negative = inhibition” value is on record?
**A.** 2.54% (inactive)

**Q.** For `COc1ccc(-c2nc(CS(=O)CC(=O)NCc3ccccc3)c(C)o2)cc1OC` (configuration not stated), which “activity change, negative = inhibition” value is on record?
**A.** 0.304% (inactive)

**Q.** For `O=C(O)c1ccc(Cl)cc1Nc1nc2cc(Cl)ccc2o1`, which “activity change, negative = inhibition” value is on record?
**A.** -1.31% (inactive)

**Q.** Which “activity change, negative = inhibition” value does the source give for `CC(C)Cn1c(-c2csc3c2CCCC3)n[nH]c1=S` here?
**A.** 2.71% (inactive)

**Q.** Which “activity change, negative = inhibition” value does the source give for `CCOC(=O)Cc1csc(NC(=O)COc2ccc(N(C)S(=O)(=O)c3cccs3)cc2)n1` here?
**A.** -4.36% (inactive)

**Q.** With `O=C(OCn1ncc(Cl)c(Cl)c1=O)c1ccccc1Cl` as the molecule, how does the “activity change, negative = inhibition” value read?
**A.** -5.91% (inactive)

**Q.** For `O=C(Nc1cc(S(=O)(=O)N2CCCCC2)ccc1Cl)c1ccccc1NS(=O)(=O)c1ccc(F)cc1`, which “activity change, negative = inhibition” value is on record?
**A.** -2.9% (inactive)

**Q.** For `Cc1ccc(C(=O)C2=C(O)C(=O)N(c3ncccn3)C2c2ccccc2F)o1` (configuration not stated), which “activity change, negative = inhibition” value is on record?
**A.** -6.53% (inactive)

**Q.** With `Cc1cccc(N2CCN(S(=O)(=O)c3ccc4c(c3)NC(=O)CS4)CC2)c1C` as the molecule, how does the “activity change, negative = inhibition” value read?
**A.** -1.48% (inactive)

**Q.** Which “activity change, negative = inhibition” value does the source give for `O=Cc1c[nH]c2ccc(C(=O)c3ccccc3)cc12` here?
**A.** -1.03% (inactive)

**Q.** For `CC(C)(C)C(=O)NC(NC(=S)Nc1sc2c(c1C#N)CCCC2)C(Cl)(Cl)Cl` (configuration not stated), which “activity change, negative = inhibition” value is on record?
**A.** 0.759% (inactive)

**Q.** With `COC(=O)c1ccc(NC(=O)c2nc(S(=O)(=O)Cc3cccc(C)c3)ncc2Cl)cc1` as the molecule, how does the “activity change, negative = inhibition” value read?
**A.** -1.75% (inactive)

**Q.** For `c1ccc2c(CSc3ncnc4nc[nH]c34)cccc2c1`, which “activity change, negative = inhibition” value is on record?
**A.** 1.84% (inactive)

**Q.** Which “activity change, negative = inhibition” value does the source give for `Cn1c2c(c(=O)[nH]c1=O)C(c1ccc(O)cc1)C1=C(N2)c2ccccc2C1=O` (configuration not stated) here?
**A.** -0.454% (inactive)

**Q.** With `O=S(=O)(Nc1cc(Cl)ccc1-n1cncn1)c1cc(Br)ccc1Br` as the molecule, how does the “activity change, negative = inhibition” value read?
**A.** -0.878% (inactive)

**Q.** Which “activity change, negative = inhibition” value does the source give for `COc1ccccc1NS(=O)(=O)c1cccc(NC(=O)c2ccc3ccccc3n2)c1` here?
**A.** -1.31% (inactive)

**Q.** With `C1=C(CCNc2ncnc3c2[nH]c2ccccc23)CCCC1` as the molecule, how does the “activity change, negative = inhibition” value read?
**A.** -9.93% (inactive)

**Q.** With `O=C(Nc1cccc(Cl)c1)Nc1ccc(Br)cc1F` as the molecule, how does the “activity change, negative = inhibition” value read?
**A.** -5.11% (inactive)

**Q.** With `Cc1ccc(NS(=O)(=O)c2cc(C(=O)Nc3cccc([N+](=O)[O-])c3)ccc2C)cc1` as the molecule, how does the “activity change, negative = inhibition” value read?
**A.** -4.12% (inactive)

**Q.** For `CC(=O)NC1=C(Nc2ccc(N(C)C)cc2)C(=O)c2ccccc2C1=O`, which “activity change, negative = inhibition” value is on record?
**A.** -3.23% (inactive)

**Q.** With `CN1CCN(C2=CC3=CC(=C(C#N)C#N)CCC3CC2)CC1` (configuration not stated) as the molecule, how does the “activity change, negative = inhibition” value read?
**A.** 0.754% (inactive)

**Q.** Which “activity change, negative = inhibition” value does the source give for `CCn1c(=NC(=O)CSC(C)=O)sc2cc(OC)ccc21` here?
**A.** -1.89% (inactive)

**Q.** With `Nc1nc(SCC(=O)C23CC4CC(CC(C4)C2)C3)n[nH]1` as the molecule, how does the “activity change, negative = inhibition” value read?
**A.** 1.45% (inactive)

**Q.** With `O=C(NC1C2CC3CC(C2)CC1C3)c1ccc2c(c1)OCO2` (configuration not stated) as the molecule, how does the “activity change, negative = inhibition” value read?
**A.** 1.26% (inactive)

**Q.** Which “activity change, negative = inhibition” value does the source give for `Cc1ccc(S(=O)(=O)Nc2ccccc2N2CCCCC2)cc1` here?
**A.** -4.31% (inactive)

**Q.** Which “activity change, negative = inhibition” value does the source give for `Cc1ccccc1NC1c2ccccc2C(=O)N1Cc1ccco1` (configuration not stated) here?
**A.** 0.697% (inactive)

**Q.** Which “activity change, negative = inhibition” value does the source give for `COC(=O)c1ccc(C2N=C(c3cccs3)CC(c3ccccc3O)N2)cc1` (configuration not stated) here?
**A.** -2.24% (inactive)

**Q.** With `O=C(Nc1ncc(S(=O)(=O)c2ccc([N+](=O)[O-])cc2)s1)c1ccccc1F` as the molecule, how does the “activity change, negative = inhibition” value read?
**A.** -0.0884% (inactive)

**Q.** For `COc1ccccc1C1CCN(c2cc(O)ccc2[N+](=O)[O-])CC1`, which “activity change, negative = inhibition” value is on record?
**A.** 1.21% (inactive)

**Q.** Which “activity change, negative = inhibition” value does the source give for `COc1ccc(CCNC2=C(Cl)C(=O)N(CCc3ccccc3)C2=O)cc1OC` here?
**A.** -9.23% (inactive)

**Q.** For `CC1Cc2ccccc2N1C(=O)COC(=O)/C=C/c1cccc(F)c1` (configuration not stated), which “activity change, negative = inhibition” value is on record?
**A.** -1.41% (inactive)

**Q.** For `Cc1cc(OCc2cc(C(=O)N(C)C(C)c3ccccn3)no2)cc(C)c1Cl` (configuration not stated), which “activity change, negative = inhibition” value is on record?
**A.** 0.705% (inactive)

**Q.** Which “activity change, negative = inhibition” value does the source give for `Clc1ccc(CCNc2ncnc3nc[nH]c23)cc1` here?
**A.** -2.95% (inactive)

**Q.** For `CCOC(=O)N1CCN(C(=O)c2ccc3c(c2)N=C(CC)c2cc(C)ccc2S3)CC1`, which “activity change, negative = inhibition” value is on record?
**A.** -1.95% (inactive)

**Q.** With `O=[N+]([O-])c1ccc(COc2cccc(CNc3ccc(F)cc3)c2)cc1` as the molecule, how does the “activity change, negative = inhibition” value read?
**A.** 2.34% (inactive)

**Q.** Which “activity change, negative = inhibition” value does the source give for `COc1ccc(-n2ncc3c(N(C)C4CCCCC4)ncnc32)cc1` here?
**A.** -3.61% (inactive)

**Q.** Which “activity change, negative = inhibition” value does the source give for `O=C(NC(Nc1nc2ccc([N+](=O)[O-])cc2s1)(C(F)(F)F)C(F)(F)F)c1cccnc1` here?
**A.** -2.25% (inactive)

**Q.** For `CCCC(=NC(C)CC)C1=C(O)CC(c2ccccc2)CC1=O` (configuration not stated), which “activity change, negative = inhibition” value is on record?
**A.** -1.47% (inactive)

**Q.** Which “activity change, negative = inhibition” value does the source give for `O=C(Nc1ccccc1)c1nnsc1S(=O)(=O)c1ccc(Cl)cc1` here?
**A.** -4.24% (inactive)

**Q.** Which “activity change, negative = inhibition” value does the source give for `COc1ccc(NS(=O)(=O)c2cc(-c3cnc(C4CC4)o3)ccc2C)cc1` here?
**A.** -3.75% (inactive)

**Q.** Which “activity change, negative = inhibition” value does the source give for `CCc1ccc(-c2cc(C)no2)cc1S(=O)(=O)N1CCN(c2ccccn2)CC1` here?
**A.** -2.05% (inactive)

**Q.** For `C/C(=N\Nc1cc(C)nc(-c2ccccc2O)n1)c1ccccc1`, which “activity change, negative = inhibition” value is on record?
**A.** 0.625% (inactive)

**Q.** For `CCCCNC(=O)c1sc(=S)n2c1[nH]c(=O)c1ccccc12`, which “activity change, negative = inhibition” value is on record?
**A.** -0.118% (inactive)

**Q.** For `COc1ccc(CCNC2=C(Cl)C(=O)N(CCc3ccc(OC)c(OC)c3)C2=O)cc1OC`, which Potency is on record?
**A.** 37.9 µM (active)

**Q.** With `Cn1c(=O)c(C(=O)NNC(=O)c2cccc(Cl)c2)c(O)c2ccccc21` as the molecule, how does the “activity change, negative = inhibition” value read?
**A.** -1.11% (inactive)

**Q.** With `CC(=O)c1ccc(N(C(=O)CNC(=O)c2ccco2)C(C(=O)NC2CCCC2)c2ccncc2)cc1` (configuration not stated) as the molecule, how does the “activity change, negative = inhibition” value read?
**A.** -0.321% (inactive)

**Q.** Which “activity change, negative = inhibition” value does the source give for `O=c1[nH]nc(Cc2ccc(-c3cccc(Cl)c3)o2)c2ccccc12` here?
**A.** 1.92% (inactive)

**Q.** For `COc1cc([N+](=O)[O-])cc(/C=C2/SC(=S)N(Cc3ccccc3)C2=O)c1O`, which “activity change, negative = inhibition” value is on record?
**A.** -3.99% (inactive)

**Q.** For `Cc1cccc(CSCCNC(=O)c2ccc(N(C)S(=O)(=O)c3ccccc3)cc2)c1`, which “activity change, negative = inhibition” value is on record?
**A.** -1.47% (inactive)

**Q.** With `CCOc1cc(N2CCOCC2)c(OCC)cc1NC(=O)c1cccc(S(=O)(=O)N2CCOCC2)c1` as the molecule, how does the “activity change, negative = inhibition” value read?
**A.** -2.11% (inactive)

**Q.** With `CC(C)Cc1nc2oc3c(Cl)ncnc3c2c2c1CCC2` as the molecule, how does the “activity change, negative = inhibition” value read?
**A.** -4.6% (inactive)

**Q.** Which “activity change, negative = inhibition” value does the source give for `COc1cccc(-c2nc(-c3ccc(NC(=O)c4cccnc4)cc3)no2)c1` here?
**A.** -3.43% (inactive)

**Q.** For `Cc1ccc(NC(=O)c2nc(S(=O)(=O)Cc3ccccc3C)ncc2Cl)cc1C`, which “activity change, negative = inhibition” value is on record?
**A.** -0.454% (inactive)

**Q.** For `COc1ccc(-c2cc(-c3nc4ccccn4c3NCc3ccccc3)ccc2OC)cc1`, which Potency is on record?
**A.** 9.53 µM (active)

**Q.** Which “activity change, negative = inhibition” value does the source give for `CCSc1nsc(NC(=O)Nc2cccc(OC)c2)n1` here?
**A.** 1.44% (inactive)

**Q.** With `COc1ccc(OC)c(NC(=O)CSc2ncnc3c2cnn3-c2ccccc2Cl)c1` as the molecule, how does the “activity change, negative = inhibition” value read?
**A.** -8.87% (inactive)
